Four compounds from PubChem BioAssay (NCATS) can be followed below.

For assay [1], the target named is Lysosomal acid glucosylceramidase (Homo sapiens) (UniProt P04062). The assay can be described thus: Glucocerebrosidase-p2 (AID 348; in the data active means potency below about 10 µM; further: potency means the concentration at half of the fitted maximal effect). The following applies: purified GBA, blue fluorogenic substrate, 40 min. The gist of the method: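 Normal human glucocerebrosidase (0.2 nM) with blue fluorogenic substrate (80 uM final) in citrate/phosphate pH 5.9 with 10mM sodium taurocholate, 0.01% tween-20; 40 min RT, NaOH/glycine stop; fluorescence Ex 365/Em 440; AC50 from a titration from 0.6 nM upwards.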

Assay [2] in a line: AP1 Signaling Pathway (AID 357; active means well fitted curve in either direction with a large enough effect, not every such curve was filed as active;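 further: ME-180 reporter cells stimulated with EGF at its EC50 level; on the % scale 0 is the no-effect control and ±100 the full control effect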). As to conditions: ME-180 AP-1-bla reporter, EGF-induced, beta-lactamase ratio, 5 h; at 7.69 µM (top of the series) unless noted. The gist of the method: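 First, ME-180 AP-1-bla cells were cultured overnight at 37 °C in low-serum Opti-MEM. Next, titrated compounds with EC50 EGF were incubated 5 hours. Finally, CCF4 was added for 2.5 hours and the 460/530 nm ratio recorded.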

In assay [3] the target is Cytochrome P450 1A2 (Homo sapiens) (UniProt P05177). The assay can be described thus: p450-cyp1a2 (AID 410; calls by dose curve; further: potency means the concentration at half of the fitted maximal effect). As to conditions: recombinant CYP1A2, luciferin-ME demethylation, luminescence; series mostly up to 57 µM. The gist of the method: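 Luminescent demethylation readout: Luciferin-ME (100uM, equal to Km) turned over by 20nM CYP1A2 for 60 min at room temperature after NADPH regeneration addition, following 10 min compound preincubation. Normalization used 57 uM furafylline as full inhibition.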

Assay [4] in a line: Stat Signaling Pathway (AID 446; active means well fitted curve in either direction with a large enough effect, not every such curve was filed as active;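 further: ME-180 cervical cancer cells given 40 pM IL-6 alongside compound; SIE-controlled beta-lactamase reporter measured as 460/530 nm FRET emission ratio; on the % scale 0 is the no-effect control and ±100 the full control effect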). The following applies: ME-180 (cervical carcinoma) SIE beta-lactamase reporter, IL-6 stimulated, 5 h; at 7.69 µM (top of the series) unless noted. The gist of the method: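 Normalization used AC90 stimulation (300 pM IL-6) and AC90 inhibition (125 nM pan-JAK inhibitor at 40 pM IL-6). The underlying signal is SIE-driven beta-lactamase in ME-180 cells after 5 h IL-6 exposure with compound.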

The target in assay [5] is Glucocorticoid receptor (Homo sapiens) (UniProt P04150). The assay can be described thus: GR-GFP Redistribution (AID 450;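 active means compounds whose dose series gives a full or clear partial fitted curve of increased nuclear translocation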; further: potency means the concentration at half of the fitted maximal effect). As to conditions: U2OS GR-GFP nuclear translocation, laser cytometry, 2 h.
Assay [6] has the same target. The assay can be described thus: GR-EFC Redistribution (AID 451; calls by dose curve; further: potency means the concentration at half of the fitted maximal effect). The following applies: CHO-K1 GR-EFC translocation, beta-gal luminescence, 2 h. The gist of the method: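 CHO-K1 cells expressing nuclear EA and GR-ED fragments of b-gal; compounds titrated up to 46 uM final, 2 h at 37 C. GR nuclear translocation read as complemented b-gal luminescence after 1 h RT detection.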

For assay [7], the target named is Mitogen-activated protein kinase 10 (Mus musculus) (UniProt Q61831). The assay can be described thus: JNK3 AlphaScreen Assay (AID 530; active means well fitted curve in either direction with a large enough effect, not every such curve was filed as active;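 further: kinase came from lysate of stimulated human HepG2 cells; signal reports phosphorylation of biotinylated GST-cJun 1-79 at Ser73 with 10 µM ATP; on the % scale 0 is the no-effect control and ±100 the full control effect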). As to conditions: JNK3 lysate, c-Jun phosphorylation; series mostly up to 57.1 µM. The gist of the method: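 Activity was read by AlphaScreen after JNK3-containing HepG2 lysate (cytokine pre-activated) phosphorylated biotinylated GST-cJun with 10 uM ATP at room temperature. Phospho-Ser73 cJun antibody with Protein-A acceptor beads provided detection.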
(In general: Bead proximity is the source of the signal in Alpha formats.)

Assay [8] concerns the target Cytochrome P450 3A4 (Homo sapiens) (UniProt P08684). As to the kind of experiment: qHTS Assay for Inhibitors and Substrates of Cytochrome P450 3A4 (AID 884). Further: potency means the concentration at half of the fitted maximal effect; nearly all actives have a fitted effect of over 50% in size. As to conditions: recombinant CYP3A4, Luciferin-PPXE luminescence; series mostly up to 57.1 µM. The gist of the method:
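Luminescent readout of luciferin produced by CYP3A4 (20 nM) dealkylation of Luciferin-PPXE, 25 uM (its KM). NADPH-driven reaction ran 60 min at RT after 10 min compound preincubation; data scaled to 57 uM ketoconazole as 100% inhibition.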

The target is the same in assay [9]. As to the kind of experiment: qHTS Assay for Activators of Cytochrome P450 3A4 (AID 885). Further: nearly all actives have a fitted effect of over 65% in size. As to conditions: recombinant CYP3A4, Luciferin-PPXE luminescence, 60 min; series mostly up to 57.1 µM. The gist of the method: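 Human CYP3A4 dealkylates Luciferin-PPXE to luciferin, which luciferase detection converts to light. Substrate was at its KM (25uM), buffer 200mM KPO4, reaction 60 min at RT.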
For orientation: Quantitative high-throughput screening tests each substance at several concentrations.

The target of assay [10] is Cytochrome P450 2C19 (Homo sapiens) (UniProt P33261). The assay can be described thus: qHTS Assay for Inhibitors and Substrates of Cytochrome P450 2C19 (AID 899). Further: potency means the concentration at half of the fitted maximal effect; nearly all actives have a fitted effect of over 60% in size. The following applies: recombinant CYP2C19, luciferin-H EGE luminescence; series mostly up to 57.1 µM. The gist of the method:
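Luminescent read-out of luciferin formed from Luciferin-H EGE (10uM, equal to KM). Enzyme 5nM in 50mM KPO4; compound added, 10 min at 37C, then NADPH regenerating system for 60 min at 37C. Full inhibition defined by 57uM ketoconazole.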

The nature of assay [11]: qHTS Assay for Lipid Storage Modulators (AID 1519; calls by dose curve). As to conditions: Drosophila S3 cells, BODIPY lipid droplet/cell ratio, laser cytometry, cells loaded with oleic acid; for activity change, negative = inhibition: at 57.5 µM (top of the series). The gist of the method: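 Cells seeded at 5,000 per well were treated with compounds over a concentration series and loaded with oleic acid (400 uM, as added). Lipid droplet fluorescence (488 nm excitation, 500-530 nm channel) was read by laser-scanning cytometry and normalized to 20 uM Triacsin C.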

Assay [12] deals with Dual specificity protein kinase CLK4 (Homo sapiens) (UniProt Q9HAZ1). The assay can be described thus: qHTS Assay for Inhibitors of CDC-like Kinase 4 (ADP-FP Assay) (AID 1795).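 Further: recombinant human CLK4 phosphorylating RS repeat peptide at 1 µM ATP; on the % scale 0 is the no-effect control and ±100 the full control effect; nearly all actives have a fitted effect of over 60% in size.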 As to conditions: Transcreener ADP fluorescence polarization; series mostly up to 50 µM. The gist of the method:
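Recombinant Clk4 (6.25 nM) phosphorylated 100 uM RS repeat peptide with 1 uM ATP in 25 mM Tris pH 7.5, 10 mM MgCl2, 0.5 mM EGTA, 2.5 mM DTT, 0.01% Triton X-100 for 1 h. ADP was detected by Transcreener ADP2 competitive fluorescence polarization after 30 min at room temperature.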

Assay [13] deals with Ubiquitin carboxyl-terminal hydrolase 1 (Homo sapiens) (UniProt O94782). The assay can be described thus: Inhibitors of USP1/UAF1: Pilot qHTS (AID 504865).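 Further: rhodamine fluorescence freed from ubiquitin-rhodamine substrate followed over time; top concentration of the series differs between compounds; on the % scale 0 is the no-effect control and ±100 the full control effect; nearly all actives have a fitted effect of over 35% in size.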 As to conditions: purified USP1/UAF1, Ub-rhodamine cleavage fluorescence; series mostly up to 54.9 µM. The gist of the method:
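USP1/UAF1 complex at 1 nM preincubated 15 min at room temperature with compound, then Ub-Rho substrate added at 150 nM final. Fluorescence (480/540 nm) read kinetically in 50 mM HEPES pH 7.8, 0.5 mM EDTA, 1 mM TCEP, 0.1 mg/ml BSA, 0.01% Tween-20.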

Assay [14] can be described thus: NFAT Signaling Pathway (AID 444; active means well fitted curve in either direction with a large enough effect, not every such curve was filed as active;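 further: carbachol stimulus at about its EC50 of 1 µM final; on the % scale 0 is the no-effect control and ±100 the full control effect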). The following applies: Jurkat NFAT-bla M1, carbachol, beta-lactamase ratio, 5 h; at 7.69 µM (top of the series) unless noted. The gist of the method:
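Jurkat cells with NFAT-driven β-lactamase reporter and co-expressed M1 receptor, stimulated with carbachol (final 1 uM, ~EC50), compound titration, 5 h at 37 °C. CCF4 loaded 1 h at RT; 460/530 nm ratio gave %activity and AC50.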

Assay [15] deals with 3',5'-cyclic-AMP phosphodiesterase 4B (Homo sapiens) (UniProt Q07343). As to the kind of experiment: qHTS Assay for Inhibitors of PDE-IV (AID 607; active means well fitted activation curve with a large enough effect in the main read-out, with a control signal flat, not every such curve was filed as active; further: % of control where 0% means no effect). The following applies: HEK293 ACTOne CNG channel cells, membrane potential fluorescence; series mostly up to 22.9 µM. The gist of the method:
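HEK293 ACTOne cells with CNG channel (1000/well), endogenous PDE4; membrane potential dye, compounds up to 22.9 uM final. Fluorescence Ex 535/Em 590; RO 20-1724 (100 uM final) as reference.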

A short description of assay [16]: Confirmation and Secondary Assay for Modulators of Hemoglobin Beta Chain Splicing at IVS2 654 locus (AID 910).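 Further: HeLa cells stably carrying EGFP split by mutant beta-globin IVS2-654 intron; % of control where 0% means no effect.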 As to conditions: HeLa EGFP-654 splicing reporter, GFP fluorescence, 48 h; series mostly up to 38.3 µM. The gist of the method:
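HeLa cells stably expressing EGFP interrupted by β-globin IVS2-654 intron, seeded overnight in Opti-MEM/2% FCS, then treated 2 days at 37 °C. Restored splicing read as total peak GFP intensity per well by laser scanning cytometry (488 nm excitation, 500–520 nm emission); 500 nM antisense PNA as control.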

A short description of assay [17]: Confirmation and Secondary Assay for Modulators of Hemoglobin Beta Chain Splicing at IVS2 705 locus (AID 930).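 Further: HeLa cells stably expressing the EGFP-705 splicing reporter; % of control where 0% means no effect.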 The following applies: HeLa EGFP-705 splicing reporter, GFP fluorescence, 48 h; series mostly up to 38.3 µM. The gist of the method:
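HeLa cells stably carrying EGFP interrupted by mutant beta-globin IVS2-705 intron (CMV-driven) were seeded at 500 cells/well, treated next day with compound for 2 days at 37C; corrected splicing restores EGFP, read as total peak GFP intensity per well.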

Setting [18] is: measured here: cell count channel max response.
The mark [19] stands for this setting: measured here: lipid channel max response.

Records with an inconclusive call do not appear. Calls of active or inactive are those of the source. Unless noted, the call rests on the fitted dose curve; in most records, active means well fitted curve in the direction sought with a large enough effect; inconclusive means small, poorly fitted or top-dose-only effect, or another doubt; inactive means no such curve, though single readings can be large; an effect the other way counts as inactive or inconclusive.

Glucocorticoid receptor (Homo sapiens), sequence (P04150 whole entry, looked up, the tested form may be a part): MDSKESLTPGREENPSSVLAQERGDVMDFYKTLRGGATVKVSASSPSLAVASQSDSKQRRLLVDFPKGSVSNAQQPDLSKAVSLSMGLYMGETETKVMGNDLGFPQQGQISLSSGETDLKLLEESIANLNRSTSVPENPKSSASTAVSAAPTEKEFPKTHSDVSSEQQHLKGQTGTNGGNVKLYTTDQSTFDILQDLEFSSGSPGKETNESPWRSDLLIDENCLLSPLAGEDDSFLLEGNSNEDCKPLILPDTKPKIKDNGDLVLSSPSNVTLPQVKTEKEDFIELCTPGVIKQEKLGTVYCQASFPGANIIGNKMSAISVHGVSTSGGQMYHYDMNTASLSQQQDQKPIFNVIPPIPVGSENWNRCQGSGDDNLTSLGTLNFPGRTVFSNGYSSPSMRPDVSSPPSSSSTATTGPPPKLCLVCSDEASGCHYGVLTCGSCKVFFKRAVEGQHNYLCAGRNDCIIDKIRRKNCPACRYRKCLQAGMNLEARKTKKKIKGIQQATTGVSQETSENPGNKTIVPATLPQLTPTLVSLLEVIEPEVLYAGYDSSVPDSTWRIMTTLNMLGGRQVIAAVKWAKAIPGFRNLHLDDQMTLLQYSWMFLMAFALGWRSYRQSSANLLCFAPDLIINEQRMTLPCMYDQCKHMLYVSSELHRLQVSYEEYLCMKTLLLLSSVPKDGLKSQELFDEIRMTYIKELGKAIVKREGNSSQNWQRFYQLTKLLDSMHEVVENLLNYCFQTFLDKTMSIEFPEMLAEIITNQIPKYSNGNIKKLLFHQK
Cytochrome P450 3A4 (Homo sapiens), sequence (P08684 whole entry, looked up): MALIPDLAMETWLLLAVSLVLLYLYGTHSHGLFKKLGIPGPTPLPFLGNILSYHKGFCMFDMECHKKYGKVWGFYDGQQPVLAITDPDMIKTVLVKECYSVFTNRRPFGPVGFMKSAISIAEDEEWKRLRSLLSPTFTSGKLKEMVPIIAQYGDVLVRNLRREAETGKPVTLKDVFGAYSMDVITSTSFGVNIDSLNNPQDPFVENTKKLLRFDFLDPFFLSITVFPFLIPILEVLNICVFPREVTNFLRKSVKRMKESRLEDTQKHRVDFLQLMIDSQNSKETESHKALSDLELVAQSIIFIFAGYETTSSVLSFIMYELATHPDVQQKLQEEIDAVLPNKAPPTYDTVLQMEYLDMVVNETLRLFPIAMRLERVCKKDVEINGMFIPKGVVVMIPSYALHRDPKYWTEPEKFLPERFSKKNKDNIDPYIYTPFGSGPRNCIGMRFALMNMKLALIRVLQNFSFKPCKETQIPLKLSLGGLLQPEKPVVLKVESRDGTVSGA
Cytochrome P450 1A2 (Homo sapiens), sequence (P05177 whole entry, looked up): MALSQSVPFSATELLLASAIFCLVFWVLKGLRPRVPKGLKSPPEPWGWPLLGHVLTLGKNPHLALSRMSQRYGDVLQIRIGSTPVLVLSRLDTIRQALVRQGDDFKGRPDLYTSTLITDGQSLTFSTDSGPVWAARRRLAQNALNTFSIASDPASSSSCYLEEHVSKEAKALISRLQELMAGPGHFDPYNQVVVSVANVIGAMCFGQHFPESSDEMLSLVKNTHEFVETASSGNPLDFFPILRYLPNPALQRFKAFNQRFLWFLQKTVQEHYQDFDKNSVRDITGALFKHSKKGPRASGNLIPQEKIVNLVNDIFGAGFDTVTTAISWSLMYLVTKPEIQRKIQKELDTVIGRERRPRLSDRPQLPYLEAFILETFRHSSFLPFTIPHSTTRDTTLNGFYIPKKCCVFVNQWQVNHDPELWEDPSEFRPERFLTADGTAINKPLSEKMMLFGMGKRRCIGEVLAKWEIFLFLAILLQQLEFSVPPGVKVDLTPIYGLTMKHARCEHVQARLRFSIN
Lysosomal acid glucosylceramidase (Homo sapiens), sequence (P04062 whole entry, looked up): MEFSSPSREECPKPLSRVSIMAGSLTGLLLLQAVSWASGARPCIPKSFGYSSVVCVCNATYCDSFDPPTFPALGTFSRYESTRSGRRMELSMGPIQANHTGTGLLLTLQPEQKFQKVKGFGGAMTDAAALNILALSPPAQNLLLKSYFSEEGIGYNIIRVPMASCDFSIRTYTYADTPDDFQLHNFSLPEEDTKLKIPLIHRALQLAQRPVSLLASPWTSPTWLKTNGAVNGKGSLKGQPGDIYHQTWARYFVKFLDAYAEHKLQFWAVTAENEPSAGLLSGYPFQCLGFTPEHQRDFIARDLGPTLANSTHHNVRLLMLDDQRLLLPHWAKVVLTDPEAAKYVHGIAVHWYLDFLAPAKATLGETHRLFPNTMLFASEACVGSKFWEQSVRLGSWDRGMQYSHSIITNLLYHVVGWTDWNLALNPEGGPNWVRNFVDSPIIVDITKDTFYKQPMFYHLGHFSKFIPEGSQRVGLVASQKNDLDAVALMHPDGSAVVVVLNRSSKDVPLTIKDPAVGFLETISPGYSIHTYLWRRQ
Cytochrome P450 2C19 (Homo sapiens), sequence (P33261 whole entry, looked up): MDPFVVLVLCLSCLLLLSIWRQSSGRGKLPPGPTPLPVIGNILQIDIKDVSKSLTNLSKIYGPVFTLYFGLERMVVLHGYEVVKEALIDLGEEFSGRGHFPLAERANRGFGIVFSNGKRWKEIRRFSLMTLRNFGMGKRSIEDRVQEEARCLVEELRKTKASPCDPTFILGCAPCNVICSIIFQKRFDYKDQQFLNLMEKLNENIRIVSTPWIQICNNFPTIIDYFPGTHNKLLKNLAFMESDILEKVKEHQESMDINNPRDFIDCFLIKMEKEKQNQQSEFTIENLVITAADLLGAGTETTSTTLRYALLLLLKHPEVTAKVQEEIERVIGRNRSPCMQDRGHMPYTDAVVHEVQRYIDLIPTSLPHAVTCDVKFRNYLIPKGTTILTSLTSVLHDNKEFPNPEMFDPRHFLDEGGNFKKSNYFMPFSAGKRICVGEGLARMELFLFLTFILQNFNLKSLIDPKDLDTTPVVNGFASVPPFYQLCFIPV
Ubiquitin carboxyl-terminal hydrolase 1 (Homo sapiens), sequence (O94782 whole entry, looked up): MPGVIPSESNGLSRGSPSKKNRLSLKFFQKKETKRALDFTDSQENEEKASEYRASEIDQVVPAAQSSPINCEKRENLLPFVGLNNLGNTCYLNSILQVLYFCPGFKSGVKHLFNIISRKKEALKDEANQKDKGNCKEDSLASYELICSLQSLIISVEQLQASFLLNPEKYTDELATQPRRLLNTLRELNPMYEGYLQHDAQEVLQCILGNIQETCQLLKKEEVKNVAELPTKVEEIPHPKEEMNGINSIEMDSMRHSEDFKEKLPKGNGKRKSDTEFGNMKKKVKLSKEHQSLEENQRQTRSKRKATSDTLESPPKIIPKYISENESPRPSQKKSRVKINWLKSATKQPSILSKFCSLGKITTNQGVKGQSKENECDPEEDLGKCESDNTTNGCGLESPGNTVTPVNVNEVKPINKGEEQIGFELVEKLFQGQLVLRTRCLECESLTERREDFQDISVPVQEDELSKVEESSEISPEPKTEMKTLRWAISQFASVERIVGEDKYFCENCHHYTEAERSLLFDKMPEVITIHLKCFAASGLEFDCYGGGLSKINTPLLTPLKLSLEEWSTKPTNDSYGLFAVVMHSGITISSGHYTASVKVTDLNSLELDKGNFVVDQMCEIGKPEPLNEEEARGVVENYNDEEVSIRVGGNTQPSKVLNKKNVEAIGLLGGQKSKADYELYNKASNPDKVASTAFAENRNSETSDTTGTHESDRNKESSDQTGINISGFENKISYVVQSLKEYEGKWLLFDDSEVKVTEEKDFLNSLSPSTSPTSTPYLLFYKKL
3',5'-cyclic-AMP phosphodiesterase 4B (Homo sapiens), sequence (Q07343 whole entry, looked up): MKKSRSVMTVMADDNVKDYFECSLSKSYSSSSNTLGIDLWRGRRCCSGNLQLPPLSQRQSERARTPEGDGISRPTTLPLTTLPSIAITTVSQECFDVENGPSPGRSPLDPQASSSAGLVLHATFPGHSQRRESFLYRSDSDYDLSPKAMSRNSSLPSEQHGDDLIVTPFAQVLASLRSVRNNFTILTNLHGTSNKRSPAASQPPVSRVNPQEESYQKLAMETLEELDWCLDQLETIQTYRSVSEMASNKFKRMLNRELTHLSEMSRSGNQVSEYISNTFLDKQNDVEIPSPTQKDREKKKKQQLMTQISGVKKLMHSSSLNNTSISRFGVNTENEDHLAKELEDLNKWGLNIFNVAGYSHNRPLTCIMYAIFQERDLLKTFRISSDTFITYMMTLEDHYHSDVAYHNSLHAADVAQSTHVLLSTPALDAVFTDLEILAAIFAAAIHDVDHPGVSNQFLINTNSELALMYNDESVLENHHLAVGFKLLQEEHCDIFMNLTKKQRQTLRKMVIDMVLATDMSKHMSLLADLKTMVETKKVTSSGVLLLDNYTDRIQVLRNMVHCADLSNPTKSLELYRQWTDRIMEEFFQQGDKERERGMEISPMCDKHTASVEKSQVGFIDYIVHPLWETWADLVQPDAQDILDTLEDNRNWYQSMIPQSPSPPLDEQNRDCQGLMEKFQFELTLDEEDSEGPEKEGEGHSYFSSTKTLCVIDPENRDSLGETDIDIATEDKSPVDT
Dual specificity protein kinase CLK4 (Homo sapiens), sequence (Q9HAZ1 whole entry, looked up): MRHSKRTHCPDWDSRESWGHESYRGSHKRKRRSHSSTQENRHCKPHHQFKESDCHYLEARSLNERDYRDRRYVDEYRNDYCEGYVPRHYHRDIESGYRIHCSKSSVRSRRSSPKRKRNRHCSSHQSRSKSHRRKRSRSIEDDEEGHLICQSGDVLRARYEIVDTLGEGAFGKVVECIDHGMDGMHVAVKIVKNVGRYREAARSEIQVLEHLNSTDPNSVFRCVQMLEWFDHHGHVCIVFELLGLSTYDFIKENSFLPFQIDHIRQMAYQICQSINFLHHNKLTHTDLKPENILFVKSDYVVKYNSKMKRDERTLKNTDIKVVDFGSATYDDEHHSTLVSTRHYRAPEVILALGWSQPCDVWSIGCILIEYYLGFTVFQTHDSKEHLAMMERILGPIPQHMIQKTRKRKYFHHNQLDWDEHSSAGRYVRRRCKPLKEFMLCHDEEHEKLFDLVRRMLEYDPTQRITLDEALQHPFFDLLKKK

For `FC(F)(F)c1ccccc1-c1ccc2ncnc(NCc3cccs3)c2c1`, the Potency is > 11.4 µM (inactive) in assay [1]; 7.94 µM (active) in [3]; > 46 µM (inactive) in assay [5]; > 46 µM (inactive) in [6]; 5.01 µM (active) in assay [8]; 3.16 µM (active) in assay [10]. For the same compound, the activity change, negative = inhibition was 13.7% (inactive) in assay [2] and -3.1% (inactive) in assay [11]. In addition, in assay [4], the activity, negative = inhibition was -16.1% (inactive). Besides, the Potency entry in assay [7], in assay [9], in [12] and in assay [13] was “inactive” each time. Also, the max response in assay [11] (setting [18]) was 9.21%; in assay [11] (setting [19]) it was 5.18%.

As for `Cc1nc2cnc(N(C)C)nc2n(Cc2cccs2)c1=O`, the Potency is > 11.4 µM (inactive) in [1], 1.26 µM (active) in assay [3], > 9.22 µM (inactive) in [5] and > 46 µM (inactive) in [6]. Besides, the activity change, negative = inhibition in [2] is -12% (inactive); in assay [14], -7.11% (inactive); in assay [11], 3.99% (inactive). For the same compound, the activity, negative = inhibition in assay [4] was -2.49% (inactive). Further, the Potency entry in assay [7] and in assay [9] was “inactive” throughout. The max response in assay [11] (setting [18]) amounted to 10.1%; in assay [11] (setting [19]) it was 16.8%.

In the case of `CN(Cc1ccco1)c1ccnc(-c2cccc(NS(C)(=O)=O)c2)n1`, the Potency in assay [1] is > 11.4 µM (inactive); in [3], 1.26 µM (active); in [5] it was > 46 µM (inactive); in [6], > 46 µM (inactive); in assay [8], 6.31 µM (active). Moreover, the activity change, negative = inhibition in assay [2] is -9.76% (inactive); in assay [14], -2.37% (inactive); in assay [11], 9.05% (inactive). The activity, negative = inhibition in assay [4] is 2.34% (inactive). The Potency result in assay [7], in [15], in assay [9], in [16] and in [13] was “inactive” in each case. The compound was classed as inactive in assay [17]. For the same compound, the max response in [11] (setting [18]) came out at 18.7%; in assay [11] (setting [19]), 26.7%.

`Cc1cccc(CNc2nc(-c3ccoc3)nc3ccccc23)c1`: the Potency in assay [1] is > 11.4 µM (inactive); in assay [3], 1.26 µM (active); in assay [5], > 46 µM (inactive); in [6] it was > 46 µM (inactive); in assay [8] it was 6.31 µM (active); in assay [10] it was 7.94 µM (active). In addition, the activity change, negative = inhibition in assay [2] was -0.544% (inactive); in assay [14] it was -3.51% (inactive); in [11] it was 11.1% (inactive). Moreover, the activity, negative = inhibition in assay [4] was -10.1% (inactive). The Potency entry in assay [7] and in assay [9] was “inactive” each time. Further, the outcome in assay [17] was inactive. Moreover, the values for the max response in assay [11] (setting [18]) and in assay [11] (setting [19]) were -24.1% and -2.26%, respectively.
